# Results taken from PubChem BioAssay AID1159580 (chemical genetic matrix, 2015).
# The whole screen tested about 5,500 compounds, of which about 2,000 (36%) were called active. Inconclusive results (about 18%) are left out. The list shows a part of the results. Values without a mark were called inactive. Rule as the data show it: active = normalized growth mostly below about 0.91 (no sharp cut-off); inconclusive = no clear call, values can overlap the other calls; inactive = mostly above about 0.92.
# Assay: chemical genetic growth profiling, strain panel (AID 1159580);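 also: tested at 20 µM; growth read once vehicle control cultures reached saturation at 30 °C; 1 = growth at the plate median or of vehicle wells; lower values mean less growth of the strain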
# Settings: S. cerevisiae deletion strains, growth OD
compound,measurement,setting,value
Cc1ccc(C)c(OCCCC(C)(C)C(=O)O)c1,normalized growth,"locus YJR066W, strain TOR1, hits give low values",0.834
same,normalized growth,"locus YJR075W, strain HOC1, hits give low values",0.937
same,normalized growth,"locus YKL009W, strain mrt4, hits give low values",0.437 (active)
same,normalized growth,"locus YKL068W, hits give low values",0.923 (active)
same,normalized growth,"locus YKL085W, strain MDH1 (second series), hits give low values",0.492 (active)
same,normalized growth,"locus YKL085W, strain MDH1, hits give low values",0.492 (active)
same,normalized growth,"locus YKL160W, strain elf1, hits give low values",0.968
same,normalized growth,"locus YKL190W, strain CNB1, hits give low values",0.962
same,normalized growth,"locus YKR001C, strain vps1, hits give low values",0.644 (active)
same,normalized growth,"locus YKR026C, strain gcn3, hits give low values",0.976
same,normalized growth,"locus YKR091W, strain srl3, hits give low values",0.979
same,normalized growth,"locus YLL001W, strain dnm1, hits give low values",0.975
same,normalized growth,"locus YLL026W, hits give low values",0.976
same,normalized growth,"locus YLL041C, strain sdh2, hits give low values",0.98
same,normalized growth,"locus YLR027C, strain aat2, hits give low values",0.969
same,normalized growth,"locus YLR039C, strain RIC1, hits give low values",0.469 (active)
same,normalized growth,"locus YLR058C, strain SHM2, hits give low values",0.956
same,normalized growth,"locus YLR102C, strain apc9, hits give low values",0.949
same,normalized growth,"locus YLR113W, strain HOG1, hits give low values",0.752 (active)
same,normalized growth,"locus YLR221C, strain rsa3, hits give low values",0.959
same,normalized growth,"locus YLR258W, strain gsy2, hits give low values",0.942
same,normalized growth,"locus YLR262C, strain YPT6 (second series), hits give low values",0.706 (active)
same,normalized growth,"locus YLR262C, strain YPT6, hits give low values",0.509 (active)
same,normalized growth,"locus YLR268W, strain sec22, hits give low values",0.845 (active)
same,normalized growth,"locus YLR320W, strain mms22, hits give low values",0.919
same,normalized growth,"locus YLR330W, strain CHS5, hits give low values",0.932
same,normalized growth,"locus YLR342W, strain FKS1 (second series), hits give low values",0.751 (active)
same,normalized growth,"locus YLR342W, strain FKS1, hits give low values",0.965
same,normalized growth,"locus YLR357W, strain rsc2, hits give low values",1.1
same,normalized growth,"locus YLR370C, strain arc18, hits give low values",0.948
same,normalized growth,"locus YLR371W, strain rom2, hits give low values",0.942
same,normalized growth,"locus YLR384C, strain iki3, hits give low values",0.987
same,normalized growth,"locus YLR418C, strain cdc73, hits give low values",0.824 (active)
same,normalized growth,"locus YML016C, strain PPZ1, hits give low values",0.951
same,normalized growth,"locus YML032C, strain rad52, hits give low values",0.847 (active)
same,normalized growth,"locus YML120C, strain ndi1, hits give low values",0.942
same,normalized growth,"locus YML124C, strain tub3, hits give low values",0.934
same,normalized growth,"locus YMR058W, strain fet3, hits give low values",0.963
same,normalized growth,"locus YMR078C, strain ctf18, hits give low values",0.918
same,normalized growth,"locus YMR125W, strain sto1, hits give low values",1.03
same,normalized growth,"locus YMR129W, hits give low values",0.983
same,normalized growth,"locus YMR205C, strain PFK2, hits give low values",0.986
same,normalized growth,"locus YMR223W, strain ubp8, hits give low values",0.865 (active)
same,normalized growth,"locus YMR231W, strain pep5, hits give low values",0.964
same,normalized growth,"locus YMR307W, strain GAS1, hits give low values",0.481 (active)
same,normalized growth,"locus YNL067W, strain RPL9B, hits give low values",0.956
same,normalized growth,"locus YNL071W, strain lat1, hits give low values",0.945
same,normalized growth,"locus YNL183C, strain NPR1, hits give low values",0.843
same,normalized growth,"locus YNL209W, strain ssb2, hits give low values",0.99
same,normalized growth,"locus YNL233W, strain BNI4, hits give low values",0.935
same,normalized growth,"locus YNL248C, strain rpa49, hits give low values",1.02
same,normalized growth,"locus YNL250W, strain rad50, hits give low values",0.578 (active)
same,normalized growth,"locus YNL271C, strain bni1, hits give low values",0.452 (active)
same,normalized growth,"locus YNL298W, strain CLA4, hits give low values",0.202 (active)
same,normalized growth,"locus YNL307C, strain MCK1, hits give low values",0.649 (active)
same,normalized growth,"locus YNL322C, strain KRE1 (second series), hits give low values",0.992
same,normalized growth,"locus YNR049C, strain mso1, hits give low values",0.982
same,normalized growth,"locus YNR052C, strain pop2, hits give low values",0.775 (active)
same,normalized growth,"locus YOL012C, strain htz1",0.759
same,normalized growth,"locus YOL147C, strain pex11, hits give low values",0.908 (active)
same,normalized growth,"locus YOR001W, strain rrp6, hits give low values",0.953
same,normalized growth,"locus YOR061W, strain CKA2, hits give low values",0.926
same,normalized growth,"locus YOR069W, strain VPS5, hits give low values",0.971
same,normalized growth,"locus YOR070C, strain gyp1, hits give low values",0.973
same,normalized growth,"locus YOR080W, strain dia2, hits give low values",1.01
same,normalized growth,"locus YOR083W, strain WHI5, hits give low values",0.982
same,normalized growth,"locus YOR106W, strain vam3, hits give low values",0.959
same,normalized growth,"locus YOR136W, strain idh2, hits give low values",0.989
same,normalized growth,"locus YOR144C, strain elg1, hits give low values",0.907 (active)
same,normalized growth,"locus YOR184W, strain ser1, hits give low values",0.675 (active)
same,normalized growth,"locus YOR231W, strain MKK1, hits give low values",0.803 (active)
same,normalized growth,"locus YOR265W, strain rbl2, hits give low values",1
same,normalized growth,"locus YOR270C, strain vph1, hits give low values",0.961
same,normalized growth,"locus YOR290C, strain snf2, hits give low values",0.906
same,normalized growth,"locus YOR316C, strain cot1, hits give low values",0.939
same,normalized growth,"locus YPL051W, strain arl3, hits give low values",0.923
same,normalized growth,"locus YPL055C, strain LGE1, hits give low values",0.925
same,normalized growth,"locus YPL078C, strain atp4, hits give low values",0.975
same,normalized growth,"locus YPL106C, strain sse1, hits give low values",1.15
same,normalized growth,"locus YPL240C, strain hsp82, hits give low values",0.977
same,normalized growth,"locus YPL241C, strain CIN2, hits give low values",0.948
same,normalized growth,"locus YPL256C, strain CLN2, hits give low values",0.825 (active)
same,normalized growth,"locus YPR119W, strain clb2, hits give low values",0.93 (active)
same,normalized growth,"locus YPR141C, strain kar3, hits give low values",0.817 (active)
same,normalized growth,"locus YPR163C, strain tif3, hits give low values",0.857 (active)
same,normalized growth,"locus YPR167C, strain met16, hits give low values",0.914 (active)
same,normalized growth,"strain wtn01, hits give low values",0.877 (active)
